Hit rate of the full screen: of about 94,000 compounds, about 410 (0.44%) were called active. The sample as a whole holds a higher share of actives than the screen did. A number with no mark means an inactive call.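 How the source made its calls: active means inhibition above about 30% together with a positive call from visual inspection of the well image (limit read from the data); inconclusive means inhibition above a set limit but visual check negative; inactive means inhibition not above a set limit, visual check negative.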
assay: inhibitors of IL-1B driven NFkB p65 nuclear import, primary screen, imaging, HUVEC, IL-1B stimulus, high-content imaging (AID 796); settings: HUVEC IL-1B NFkB p65 nuclear translocation imaging; at 2 µM; hits give high values;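 further: nuclear over cytoplasmic p65 intensity ratio measured by imaging; 0% = IL-1B stimulated DMSO wells and 100% = unstimulated DMSO wells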

Row | Compound | inhibition
1 | CCOC(=O)C1Sc2[nH]c(=O)sc2C(c2ccc(Cl)cc2)C1C(=O)OCC (stereo unspecified) | -11%
2 | Cc1cc(=O)[nH]c(SCc2cccc(F)c2)n1 | -8.1%
3 | O=S(=O)(/N=C(/Nc1ccccn1)c1ccccc1)c1ccc(Cl)cc1 | -20.6%
4 | CCCCOc1ccc(C(=O)NCc2ccncc2)cc1 | -7.4%
5 | COc1ccc(NC(=O)/C(Cl)=C(/Cl)S(=O)Cc2ccc(C)cc2)cn1 (stereo unspecified) | 81.8% (active)
6 | COc1ccc(C(=O)c2c(C)oc3cc([N+](=O)[O-])c(O)c([N+](=O)[O-])c23)cc1 | -48.7%
7 | CCCCC(=O)N/N=C(\C)CC(=O)Nc1cc(Cl)ccc1OC | -3.2%
8 | Cc1ccc(N)cc1-n1c(C)ccc1C | 4.3%
9 | Cc1nn(C)c(Oc2ccc(Cl)cc2)c1C=O | -7.4%
10 | Cn1c(CNc2nc(-c3ccccc3)cs2)nnc1SCC(=O)c1ccccc1 | -14.8%
11 | O=C(CSCc1ccc([N+](=O)[O-])cc1)NCCSCc1ccccc1 | 8.4%
12 | CC(C)(CNC(=O)c1cc(=O)[nH]c2ccccc12)N1CCOCC1 | 31% (active)
13 | CCN(CC)CCNc1ccc(Cl)cc1[N+](=O)[O-] | -11.6%
14 | CNC(=S)NNC(=O)c1sccc1OCc1ccccc1 | -4%
15 | O=C(CN1CCCCCC1)Nc1ccc(Br)cc1Br | 5.3%
16 | CC(CC(=O)Nc1cc(C(F)(F)F)ccc1Cl)c1ccccc1 (stereo unspecified) | -2.6%
17 | COc1ccccc1NC(=S)NC(=O)C(C)C | 13.7%
18 | Cc1cc(=O)oc2cc(OC(C)C(=O)Nc3ccc(N4CCOCC4)cc3)ccc12 (stereo unspecified) | 22.6%
19 | CC(=O)Nc1ccc(N2C(=O)C3C4CC(=O)C(c5ccccc54)C3C2=O)cc1 (stereo unspecified) | 4.6%
20 | Cc1ccc(-n2nc(N)c3c(=O)oc(N(C)C)nc32)cc1 | -5.7%
21 | COC(=O)c1ccc(C(=O)OC)c(NC(=S)N2CCCCC2)c1 | 8.4%
22 | COc1ccc(/C=N\NC(=O)c2sc(N)nc2C)cc1OC | 1.2%
23 | CCCCNc1ccc(C(=O)Nc2cccc(C)n2)cc1[N+](=O)[O-] | -3.1%
24 | Cc1ccc(S(=O)(=O)N(CC(=O)N/N=C/c2ccc(F)cc2)c2cccc3cccnc23)cc1 | 9.5%

Row | Compound | inhibition
25 | CC(C)C(=O)NC(=S)Nc1ccccc1F | 1.1%
26 | O=C(CSCc1c(Cl)cccc1Cl)NN1C(=O)c2ccccc2C1=O | 7.6%
27 | CCOC(=O)/C(C#N)=C\c1c(C)cc(C)c(COC(C)=O)c1C | 8.2%
28 | c1cncc(-c2nnc3n2C2(CCCCC2)Cc2ccccc2-3)c1 | -4.9%
29 | COc1ccc(C(=O)Oc2cc(/C=N/NS(=O)(=O)c3ccc(C)cc3)ccc2OC)cc1 | -13.4%
30 | Cc1n[nH]c(=O)n1-c1ccc(Oc2ccccc2)cc1 | 3.9%
31 | CONC(=O)c1cc(OCC(F)(F)F)ccc1OCC(F)(F)F | 4.4%
32 | COc1ccc(OCC(=O)N2CCN(C(=O)c3cccs3)CC2)cc1 | 42.9% (active)
33 | CN(C)c1ccnc2sc3c(=O)n(-c4ccc(Cl)cc4)cnc3c12 | -8.3%
34 | O=C(CSCc1c(F)cccc1Cl)NCC1CCCO1 (stereo unspecified) | -1.4%
35 | CCc1ccccc1NC(=O)CSc1nnc([C@@H](NC(=O)OC(C)(C)C)C(C)C)o1 | 0.3%
36 | COC(CNC(=O)Cn1ncc2ccsc2c1=O)OC | -11.2%
37 | CC(C)c1ccc(N2CCN(C(=O)c3ccccc3NC(=O)/C=C(\C(=O)O)c3ccccc3)CC2)cc1 | -24.1%
38 | COc1ccc(OCC(=O)N2CCN(C(=O)COc3ccccc3)CC2)cc1 | -0.4%
39 | C=CCn1c(COc2ccccc2C)nnc1SCC(=O)O | -19.2%
40 | O=[N+]([O-])c1ccccc1OCCCCN1CCCCC1 | 1.7%
41 | Cc1cccc(NC(=O)c2ccc(OCC(=O)NCc3ccccc3)cc2)c1C | 12.8%
42 | O=C(NCc1ccccc1Cl)c1csc2c1CCCCC2 | 6.8%
43 | COc1ccc(Cc2nnc(SCC(=O)c3cccc([N+](=O)[O-])c3)n2C)cc1 | -8.8%
44 | CN(C)/C=C(\C#N)C(=O)c1cccnc1Oc1ccc(F)cc1F | 5.5%
45 | COC(=O)c1c(-c2cccs2)csc1NC(=O)CSc1ncnc2sc(C)c(C)c12 | -10.3%
46 | Cc1cc(C)cc(N(CC(=O)Nc2c(C)n(C)n(-c3ccccc3)c2=O)S(C)(=O)=O)c1 | -3.1%
47 | Cc1ccccc1NC(=O)C(C)c1ccc(-c2ccccc2)c(F)c1 (stereo unspecified) | -13%
48 | O=C(Cn1cncn1)N/N=C/c1c2ccccc2cc2ccccc12 | 10.3%

Row | Compound | inhibition
49 | O=C(Oc1ccc([N+](=O)[O-])cc1)c1ccc2ccccc2n1 | 1.7%
50 | COc1ccc(C(=O)NN(C)c2nc(-c3ccccc3)cc(C)c2S(C)(=O)=O)cc1 | -10.1%
51 | CC1(C)CC(=O)C=C(NCCN2CCNCC2)C1 | -15.8%
52 | CCC1(C)Cc2c(sc3[nH]c(=S)n(Cc4ccccc4)c(=O)c23)CO1 (stereo unspecified) | -4.8%
53 | Cc1cccc(COc2ccccc2/C=N/Nc2ccc([N+](=O)[O-])cc2)c1 | -18.1%
54 | Cc1nnc(SCC(=O)N/N=C/c2cn(-c3ccccc3)nc2-c2ccc(F)cc2)n1-c1ccccc1 | 16.3%
55 | CC(C)NC(=O)C(=O)N/N=C/c1ccco1 | -6.9%
56 | COc1ccccc1NC(=O)/C=C/C(N)=O | 43.6% (active)
57 | COc1ccc(C2CC(c3cccs3)=Nc3ccccc3S2)cc1OC (stereo unspecified) | -4%
58 | COc1ccc(S(=O)(=O)Nc2ccc3c(c2)OCO3)cc1Cl | 96.2% (active)
59 | CCOC(=O)c1c(NC(C)=O)sc2c(O)c(Br)ccc12 | -8%
60 | COc1ccc(Cl)cc1NC(=O)CN(C)C(=O)CNC(=O)C12CC3CC(CC(C3)C1)C2 | -36%
61 | COc1cc(/C=N/Nc2nn3cnnc3c3ccccc23)cc(OC)c1OC | -1.1%
62 | Cc1ccc(C)n1-c1ccncc1 | 34.7% (active)
63 | CC(C)(C)NC(=O)COc1ccc(CNc2ccc3[nH]c(=O)[nH]c3c2)cc1 | 6.7%
64 | NS(=O)(=O)c1ccc(Nc2nc(-c3ccccc3)cs2)cc1 | 18.6%
65 | COC(=O)C1(O)CC(C(C)C)=NN1C(=O)c1ccc(Cl)cc1 (stereo unspecified) | -3.2%
66 | N#Cc1ccc(-c2ccc(F)cc2)nc1Sc1ccccc1 | 0%
67 | CSc1nc(N(C)NC(=O)c2cccc(C)c2)c2ccccc2n1 | 34.2% (active)
68 | CN1CC(c2ccccc2)C2(COc3ccccc3C2=O)C12C(=O)Nc1ccccc12 (stereo unspecified) | -0.2%
69 | CC(C)(C)c1ccc(C(=O)CSc2ncn[nH]2)cc1 | -29.2%
70 | O=C(Nc1nnc(CCOCCOCCc2nnc(NC(=O)c3ccco3)s2)s1)c1ccco1 | 2.1%
71 | S=c1[nH]nc(-c2ccco2)n1/N=C/c1ccc(Br)s1 | -1.5%
72 | CCOC(=O)COc1cc(OCC(=O)OCC)c2c(=O)cc(-c3ccccc3)oc2c1 | 5.4%

Row | Compound | inhibition
73 | O=C(NC1CCN(C(=S)NCc2ccco2)CC1)c1ccc(F)cc1 | -2.5%
74 | CCOC(=O)c1cc(NC(=O)c2ccc(Cl)cc2)c(=O)oc1-c1ccccc1 | -5.2%
75 | CC(N)C12CC3CC(CC(O)(C3)C1)C2 (stereo unspecified) | -22.4%
76 | O=C(Nc1ccccc1-c1nnn(CC(=O)N2CCCc3ccccc32)n1)c1cccc(Cl)c1 | 9.4%
77 | CCOc1ccccc1NC(=O)C1CCCN(C(=O)Nc2ccccc2)C1 (stereo unspecified) | 40.5% (active)
78 | CCCOc1ccccc1C1CC(=O)Nc2cc3c(cc21)OCO3 (stereo unspecified) | -2.7%
79 | COc1cc(/C=N/O)cc(Br)c1OCc1cccc(Cl)c1 | -0.3%
80 | COc1nc(-c2ccc(Cl)cc2)ccc1-c1noc(-c2cccs2)n1 | -5.8%
81 | Cc1c(C(=O)CN2CCOCC2)[nH]c2ccccc12 | -7.9%
82 | Cc1cccc(NC(=O)c2ccccc2NC(=O)C(C)(C)C)n1 | -6.8%
83 | CC(C)CNS(=O)(=O)c1ccc(OCC(=O)Nc2ccc3c(c2)OCO3)c(Cl)c1 | -10.8%
84 | CCOc1ccc(NC(=O)C2CCCN(C(=O)Nc3ccccc3)C2)cc1 (stereo unspecified) | 5.5%
85 | CC(C)(C)NS(=O)(=O)CC12CCC(CC1=O)C2(C)C (stereo unspecified) | 12.7%
86 | C=CCn1c(COc2cccc3cccnc23)nnc1SCC(=O)OC | 30.7% (active)
87 | Cc1cc2c(c(=O)n1C)C(C(C)C)C(C#N)=C(N)O2 (stereo unspecified) | 3.4%
88 | c1ccc(-n2nc3ccccc3n2)cc1 | 18%
89 | CC(=O)Nc1ccc(S(=O)(=O)N2CCN(C(=O)c3ccccc3F)CC2)cc1 | -10.6%
90 | COc1ccc(NC(=O)CSc2nc(NS(=O)(=O)c3ccc(C)cc3)cc(=O)[nH]2)cc1 | 0.1%
91 | C=CCOc1ccc(Cl)cc1CNCCCN1CCOCC1 | 5.6%
92 | CCOC(=O)c1c(NC(=O)CSc2nnc(C)c(=O)[nH]2)sc2c1CCC2 | 7.7%
93 | Cc1ccc(C(=O)/C=C/c2c(C)nn(-c3ccccc3)c2Cl)cc1 | 15.3%
94 | Cn1c(CC(=O)Nc2ccccc2)nnc1SCC(=O)c1ccccc1 | 92% (active)
95 | Cc1ccc(S(=O)(=O)N(C)C2(C)CCS(=O)(=O)C2)cc1 (stereo unspecified) | -19.1%
96 | O=C(CSc1nc2ncccc2[nH]1)Nc1ccc2c(c1)OCCO2 | 97% (active)

Source: PubChem BioAssay AID796 (Columbia University Molecular Screening Center, 2007)
